Assay results published in PubChem BioAssay (NCI).
This is part of a sample that, as a whole, favours compounds with a hit. Of some 83,000 tested, about 20% had one in any assay.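 Results are percent growth after 48 hours of single-concentration exposure. 100 means growth as in untreated cells, lower positive values show inhibition; negative values down to -100 show cell death.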 Calls of active or inactive are those of the source. The calls were made as follows: active = growth percent below 10; inactive = the rest.

Test system: HT29 colon
Experiment: NCI-60 one-dose screen, 48 h (100 = growth as untreated, 0 = no growth, -100 = all killed)
Settings: 10 µM unless noted

| SMILES | growth |
| --- | --- |
| O=C1Nc2cc(Cl)ccc2/C1=C\c1ccc(OCc2ccc(Br)cc2F)cc1 | 0.627% (active) |
| COc1cc(/C=C/C(=O)c2cc(OC)c(OC)c(OC)c2)ccc1OCc1ccccc1 | 5.03% (active) |
| NC(=O)c1cc(-c2ccc3ncnc(N4CCc5cc(F)c(Cl)cc54)c3c2)cnc1N | 21% (inactive) |
| COc1ccc(NC2=C(Cl)C(=O)C(C)=C(C)C2=O)cc1OC | 101% (inactive) |
| Cn1ccnc1C(=O)/C=C/c1ccc(NC(=O)Nc2ccc(F)cc2)cc1 | 11.7% (inactive) |
| O=C(CCN1C(=O)/C(=C/c2ccccc2)SC1=S)N1CCOCC1 | 102% (inactive) |
| Cc1ccc(CNS(=O)(=O)/N=C2\NC(=O)NC2=C(Cl)Cl)cc1 | 15.7% (inactive) |
| N#Cc1c(-c2ccc(Cl)cc2)nc(SCc2ccc(F)cc2)nc1N1CCNCC1 | -51.8% (active) |
| COc1ccc(/C=N/NC(=O)c2[nH]c3ccc(Br)cc3c2-c2ccccc2)o1 | -26.9% (active) |
| O=C(Nc1nc2ccc(O)cc2s1)c1cccc(C(F)(F)F)c1 | 102% (inactive) |

Test system: SNB-75 CNS
Experiment: as above
Settings: 10 µM unless noted

| SMILES | growth |
| --- | --- |
| Cc1ccc2c(n1)C(=O)C(Cl)=C(Nc1cccc(C(C)C)c1)C2=O | 68.6% (inactive) |
| Cn1cc(-c2cc(N)n3nc(-c4cn(C)c5ccc(F)cc45)cc3n2)c2cc(F)ccc21 | 109% (inactive) |
| Cn1c(SCC(=O)c2cccs2)nc2ccccc2c1=O | 88.7% (inactive) |
| CCCC(=O)NC(c1ccc(N(CC)CC)cc1)c1cc(C)c2cccnc2c1O (stereo not given) | 60.4% (inactive) |
| COC(=O)C1CCCN(S(=O)(=O)/N=C2\NC(=O)NC2=C(Cl)Cl)C1 (stereo not given) | 125% (inactive) |
| O=C(N/N=C/c1ccc([N+](=O)[O-])s1)c1[nH]c2ccc(Br)cc2c1-c1ccccc1 | 26.2% (inactive) |
| C=C1CC[C@H]2[C@@](C)(CCC3OC(c4ccc(OCc5cn(C6CC(OC(C)=O)C(OC(C)=O)C(COC(C)=O)O6)nn5)cc4)OC[C@]32C)[C@@H]1/C=C/C1=CCOC1=O (stereo not given in full) | 94.8% (inactive) |
| COc1ccc([C@@H]2c3[nH]c4ccccc4c3CC3C(=O)N(C4CCN(Cc5c(F)cccc5F)CC4)CC(=O)N32)c(OC)c1 (stereo not given in full) | 22.3% [5.26 µM] (inactive) |
| O=C(N/N=C/c1ccc(Br)s1)c1[nH]c2ccc(Br)cc2c1-c1ccccc1 | 39.5% (inactive) |
| O=C1c2c(c3c4cccnc4[nH]c3c3ccc4ccccc4c23)C(=O)N1CCO | 118% (inactive) |
| Nc1c(C(=O)Nc2ccc(C(F)(F)F)cc2)sc2nc(-c3cnccn3)cc(-c3cccs3)c12 | 34.2% (inactive) |
| CSc1ccc2c(c1)N(C(=O)/C(C#N)=C/c1c[nH]c3ccccc13)c1ccccc1S2 | 8.61% (active) |
| Cc1cc(C(=O)Nc2sc3c(c2C(N)=O)CCC(=O)C3)ccc1OCCN1CCCCC1 | 95.2% (inactive) |
| CN(C)c1ccc(/C=c2\sc3nc4ccccc4n3c2=O)cc1 | 105% (inactive) |
| CN(C)c1ccc(/C=C2\Cc3c(F)ccc(Br)c3C2=O)cc1 | 87.8% (inactive) |
| CN1CCN(Cc2ccc(NC(=O)c3cncc(C#Cc4cnc5ccc(N6CCSCC6)nn45)c3)cc2C(F)(F)F)CC1 | -67.4% (active) |
| COc1cc(/C=C/C(=O)c2ccc(C)cc2)ccc1Oc1nc(NCCO)nc(N2CCOCC2)n1 | 93.7% (inactive) |
| O=C(CSc1nnc(-c2ccc3nc(-c4ccc(Cl)cc4)[nH]c3c2)o1)Nc1ccc(C(=O)/C=C/c2ccc(Cl)cc2)cc1 | 90.9% (inactive) |
| C#Cc1nc(C2=C(C)C(=N\O)/C(=N/O)C2)cs1 | 60% (inactive) |
| CCOc1ccc2nc(NC(=O)c3ccc(C(F)(F)F)cc3)sc2c1 | 102% (inactive) |
| CC(O)C(NC(=O)C1CCCN1C(=O)CNC(=O)C1CC(=O)NCC(=O)NC(Cc2c[nH]c3ccccc23)C(=O)NC(Cc2ccc(O)cc2)C(=O)NCC(=O)NC(CO)C(=O)NC(CCC(N)=O)C(=O)NC(Cc2c[nH]c3ccccc23)C(=O)N1)C(=O)NCC(=O)NC(CCC(N)=O)C(=O)NC(CCCNC(=N)N)C(=O)NC(CC(=O)O)C(=O)O (stereo not given) | 92.4% (inactive) |
| CC1=C(C)C(=O)C(Nc2ccccc2)=C(Cl)C1=O | 65.4% (inactive) |
| CO/N=C1\CCc2c(sc(NC(=O)c3cccc(C(F)(F)F)c3)c2C(N)=O)C1 | -58.4% (active) |
| COc1ccc(CNS(=O)(=O)/N=C2\NC(=O)NC2=C(Cl)Cl)cc1 | -23.1% (active) |
| NS(=O)(=O)c1cccc(Nc2nc(SCC(=O)c3ccc([N+](=O)[O-])cc3)nc3ccccc23)c1 | 45.9% (inactive) |
